Screening data: PubChem, National Center for Advancing Translational Sciences (NCATS)
LmPK inh – blocks Leishmania mexicana pyruvate kinase activity. AID 1721. Q27686. Potency, µM (series often up to 57.5 µM), for inactives: at the top dose activity change, negative = inhibition, actives largely listed as inhibitors. 290,000 compounds, 0.37% hits. purified LmPK, Kinase-Glo ATP luminescence, 1 h; note: potency is the fitted concentration of half-maximal effect; % is set by controls: 0 for no effect and ±100 for the full control effect
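Kinase-Glo luminescence read after 1 h RT reaction of 0.1 nM LmPK with 0.5 mM PEP and 0.1 mM ADP. Activity scaled between uninhibited and enzyme-free controls.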
Cycloheximide cs – affects cycloheximide protein synthesis inhibition readout, counter-screen | cell reporter, cycloheximide protein synthesis inhibition counterscreen | max response, % | 300,000 compounds, 12% hits; in the data active = max response mostly above about 13%, no sharp cut-off; inactive = mostly below about 14%; note: read at 38.3 µM for the half of the compounds with a filed dose; 0% is about no effect
Sm TGR block – inhibitors of Schistosoma mansoni thioredoxin glutathione reductase; purified TGR, DTNB reduction, TNB absorbance 405 nm; Potency, µM (top dose mostly 114 µM), for the others: at the highest dose activity change, negative = inhibition, hits mostly inhibitors; 360,000 compounds, 3% hits; AID 485364; note: potency is the fitted concentration of half-maximal effect; % is set by controls: 0 for no effect and ±100 for the full control effect; nearly all actives have a fitted effect of over 60% in size
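Kinetic colorimetric format: TGR-catalysed, NADPH-driven DTNB reduction monitored via TNB absorbance. Enzyme dispensed at 20 nM; compound exposure 15 min at room temperature before reaction start.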
Shiga toxin inh – inhibitors of Shiga toxin in Vero cells | Vero cells, Shiga toxin protein synthesis inhibition reporter | inhibition, % at 38.7 µM | 290,000 compounds, 9.2% hits | AID 2315; in the data active = inhibition mostly above about 28%, no sharp cut-off; inactive = mostly below about 43%; note: 0% is about no effect
TbPYK inhibitor – inhibitors of Trypanosoma brucei pyruvate kinase | Q57TT1 | TbPYK enzyme, Kinase-Glo Plus ATP luminescence, 45 min | Potency, µM (top dose mostly 76.8 µM), without a hit: at the top dose activity, negative = inhibition, hits mostly inhibitors | 410,000 compounds, 0.12% hits; note: potency is the fitted concentration of half-maximal effect; % is set by controls: 0 for no effect and ±100 for the full control effect; nearly all actives have a fitted effect of over 50% in size
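Quantitative HTS: titrated library compounds versus trypanosomal pyruvate kinase in TEA buffer (pH 7.2) containing KCl, MgCl2, BSA and Tween-20. Reactions were initiated with ADP, 130 uM final. Kinase-Glo Plus luminescence was read after 45 min at RT.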
Giardia FBPA inh – blocks Giardia fructose-bisphosphate aldolase activity; A8B2U2; purified Giardia FBPA; Potency, µM (highest dose often 59.6 µM), for the others: top-dose activity, negative = inhibition, usual class: inhibitors; 290,000 compounds, 0.71% hits; AID 2451; note: potency is the fitted concentration of half-maximal effect; % is set by controls: 0 for no effect and ±100 for the full control effect; nearly all actives have a fitted effect of over 55% in size
Target sequence (A8B2U2 whole entry, looked up): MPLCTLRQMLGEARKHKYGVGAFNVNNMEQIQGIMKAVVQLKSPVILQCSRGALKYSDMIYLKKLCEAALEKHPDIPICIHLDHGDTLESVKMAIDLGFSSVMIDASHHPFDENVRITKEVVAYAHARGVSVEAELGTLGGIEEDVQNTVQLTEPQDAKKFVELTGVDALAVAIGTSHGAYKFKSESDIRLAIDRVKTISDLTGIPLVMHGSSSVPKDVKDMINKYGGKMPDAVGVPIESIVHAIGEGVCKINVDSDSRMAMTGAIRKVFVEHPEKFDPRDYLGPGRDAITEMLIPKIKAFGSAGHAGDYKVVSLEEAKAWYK
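Giardia FBPA (40 nM reagent) was preincubated 10 min at RT with compound (up to 57.5 uM final), then substrate plus GAPDH/TPI/NAD/arsenate coupling system with diaphorase/resazurin was added; resorufin fluorescence (525/598 nm) was read after 20 min.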
Numbers without * were called inactive. Shown is part of a subset that was picked to be rich in hits. Unless noted, calls come from the whole dose curve; as a rule, active = well fitted curve in the direction sought with a large enough effect; inconclusive = small, poorly fitted or top-dose-only effect, or another doubt; inactive = no such curve, though single readings can be large; an effect the other way counts as inactive or inconclusive.

How did O=C(CSCCSCC(=O)c1ccco1)c1ccco1 do in these assays?
LmPK inh: 10.9%; Cycloheximide cs: 13.1*; Sm TGR block: -31.2%; Shiga toxin inh: 49.1; Giardia FBPA inh: inconclusive

Results for COc1ccc(Cl)cc1NC(=O)CSc1nnc2[nH]c(=O)cc(-c3ccccc3)n12 ?
Sm TGR block: -9.9%; TbPYK inhibitor: -9.7%

How did Oc1ccc(Nc2nc3ccccc3nc2Nc2ccc(O)cc2)cc1 do in these assays?
LmPK inh: 4.8%; Cycloheximide cs: 14.4*; Sm TGR block: -25.7%; Shiga toxin inh: 40.0; TbPYK inhibitor: -16.6%; Giardia FBPA inh: inconclusive

What do the screens show for `COc1cc2c(cc1NC(=O)c1ccc3c(c1)OCO3)oc1ccccc12`?
LmPK inh: -10.0%; Cycloheximide cs: 40.7*; Sm TGR block: -1.7%; Shiga toxin inh: 92.1*; TbPYK inhibitor: 0.7%; Giardia FBPA inh: 3.3%

How did Nc1[nH]n(-c2ccccc2)c(=O)c1N=Nc1ccccc1 do in these assays?
LmPK inh: 4.2%; Cycloheximide cs: 61.0*; Sm TGR block: -1.0%; Shiga toxin inh: 60.8*; TbPYK inhibitor: -0.6%; Giardia FBPA inh: -4.9%

What do the screens show for `Cc1cccc(-n2c(-c3csc(C)c3C)n[nH]c2=S)c1`?
LmPK inh: 11.2µM*; Cycloheximide cs: 1.0; Sm TGR block: 1.2%; Shiga toxin inh: 17.5; TbPYK inhibitor: inconclusive; Giardia FBPA inh: 1.1%

How did O=C(COC(=O)c1ccccc1Nc1ccccc1)c1ccccc1 do in these assays?
LmPK inh: 0.8%; Cycloheximide cs: 29.8*; Sm TGR block: 10.6%; Shiga toxin inh: 34.7; TbPYK inhibitor: -3.9%; Giardia FBPA inh: 0.7%

How did Clc1ccc(-c2noc(CCCc3ccccc3)n2)cc1 do in these assays?
LmPK inh: -2.8%; Cycloheximide cs: 8.4; Sm TGR block: -26.4%; Shiga toxin inh: -5.0; Giardia FBPA inh: 8.1%

What do the screens show for `CCCCCCC(=O)N1C/C=C\C(c2ccc(OC)cc2)N(Cc2ccc(F)cc2)C(=O)C1Cc1ccccc1` (centres undefined)?
Cycloheximide cs: 12.4; Shiga toxin inh: 17.5; Giardia FBPA inh: -5.3%

How did COc1ccccc1NC(=O)Nc1nc(CC(=O)N2CCN(c3ccc(F)cc3)CC2)cs1 do in these assays?
Sm TGR block: -1.3%; TbPYK inhibitor: 0.4%

How did COc1ccccc1OCC(=O)NCC1CCCN(C(=O)c2ccccc2C(C)=O)C1 (centres undefined) do in these assays?
LmPK inh: 1.5%; Cycloheximide cs: -1.2; Sm TGR block: -9.1%; Shiga toxin inh: 5.2; TbPYK inhibitor: 2.5%; Giardia FBPA inh: -6.0%

What do the screens show for `CCN(CC(=O)NCc1ccc(F)cc1)C(=O)c1ccc(COc2ccccc2)cc1`?
LmPK inh: 0.3%; Cycloheximide cs: 52.2*; Sm TGR block: -2.4%; Shiga toxin inh: 99.0*; TbPYK inhibitor: -2.4%; Giardia FBPA inh: 10.1%

What do the screens show for `O=C(CCS(=O)(=O)c1ccccc1)N(CCCN1CCOCC1)c1nc2ccccc2s1`?
Sm TGR block: 2.51µM*; TbPYK inhibitor: -9.2%

Results for O=C(COC(=O)c1cc(=O)[nH]c2ccccc12)NCc1ccc(Cl)cc1 ?
Sm TGR block: -27.6%; TbPYK inhibitor: 0.9%

How did CCOC(=S)SCc1cn2ccccc2n1 do in these assays?
LmPK inh: 1.1%; Cycloheximide cs: 29.9*; Sm TGR block: -3.5%; Shiga toxin inh: 42.3*; TbPYK inhibitor: 7.4%; Giardia FBPA inh: inconclusive

How did O=C(N=Nc1c(O)[nH]c2ccccc12)c1ccc(CN2CCOCC2)cc1 do in these assays?
LmPK inh: -2.3%; Cycloheximide cs: 6.3; Sm TGR block: 2.5%; Shiga toxin inh: 9.3; TbPYK inhibitor: 0.6%; Giardia FBPA inh: -4.5%

Results for COc1ccc(C(Nc2ccccn2)c2oc(CO)cc(=O)c2O)cc1 (centres undefined) ?
LmPK inh: -5.1%; Cycloheximide cs: -1.7; Sm TGR block: 2.82µM*; Shiga toxin inh: -13.5; TbPYK inhibitor: inconclusive; Giardia FBPA inh: inconclusive

How did CCCCc1nc2cc(C(=O)N3CCCCC3COC)ccc2o1 (centres undefined) do in these assays?
LmPK inh: 0.8%; Cycloheximide cs: 35.3*; Sm TGR block: 3.0%; Shiga toxin inh: 86.7*; TbPYK inhibitor: 4.9%; Giardia FBPA inh: 18.2%

How did C=CCn1cnc2c(NCc3ccccc3)ncnc21 do in these assays?
LmPK inh: 3.7%; Cycloheximide cs: 49.8*; Sm TGR block: 6.1%; Shiga toxin inh: 90.5*; TbPYK inhibitor: 1.2%; Giardia FBPA inh: -15.5%

Results for COc1ccc(OCCN2C(=O)c3ccccc3C2=O)c([N+](=O)[O-])c1 ?
LmPK inh: -6.5%; Cycloheximide cs: 95.6*; Sm TGR block: -0.4%; Shiga toxin inh: 61.8*; TbPYK inhibitor: 1.1%

How did CC1(C)Cc2c(c(N3CCOCC3)nc3sc(C(=O)Nc4ccc(Cl)cc4)c(N)c23)CO1 do in these assays?
LmPK inh: 5.0%; Cycloheximide cs: 7.6; Sm TGR block: -10.2%; Shiga toxin inh: -11.0; TbPYK inhibitor: inconclusive; Giardia FBPA inh: -29.0%

How did CCn1ccc2cc(S(=O)(=O)N3CCC(C(=O)NCc4ccc(OC)cc4)CC3)ccc21 do in these assays?
Sm TGR block: -8.7%; TbPYK inhibitor: 4.2%

Results for C=CCNC(=O)/C(C#N)=C\c1cc(Cl)c(O)c(OCC)c1 ?
LmPK inh: -0.9%; Cycloheximide cs: -1.5; Sm TGR block: 39.8µM*; Shiga toxin inh: 8.5; TbPYK inhibitor: 2.1%; Giardia FBPA inh: inconclusive

How did COc1ccc(-c2nc3ccncc3[nH]2)cc1OC do in these assays?
LmPK inh: -29.4%; Cycloheximide cs: 9.4; Sm TGR block: 8.3%; Shiga toxin inh: -4.4; TbPYK inhibitor: -3.4%; Giardia FBPA inh: -1.7%

How did O=C(NCc1ccccn1)C(F)(F)C(F)(F)C(=O)NCc1ccccn1 do in these assays?
LmPK inh: -4.4%; Cycloheximide cs: -4.3; Sm TGR block: -3.4%; Shiga toxin inh: -6.9; TbPYK inhibitor: -9.4%; Giardia FBPA inh: 1.3%

How did Cc1ccc(/C(CSc2nccn2-c2ncc(C(F)(F)F)cc2Cl)=N\O)cc1 do in these assays?
LmPK inh: 1.1%; Cycloheximide cs: 9.8; Sm TGR block: -3.9%; Shiga toxin inh: 6.4; TbPYK inhibitor: -17.3%; Giardia FBPA inh: 7.5%

How did CCOCCn1ccc2c(OCC(=O)Nc3cccc(F)c3)cccc2c1=O do in these assays?
Sm TGR block: 5.4%; TbPYK inhibitor: -2.1%

What do the screens show for `Nc1[nH]n(-c2ccccc2)c(=O)c1N=Nc1ccccc1[N+](=O)[O-]`?
LmPK inh: 1.8%; Cycloheximide cs: 12.6*; Sm TGR block: -18.5%; Shiga toxin inh: 25.2; TbPYK inhibitor: 1.2%; Giardia FBPA inh: 3.9%

Results for Cc1ccc2nc(-c3cccc(S(=O)(=O)N4CC(C)OC(C)C4)c3)cn2c1 (centres undefined) ?
LmPK inh: 7.5%; Cycloheximide cs: 17.0*; Sm TGR block: 4.1%; Shiga toxin inh: 18.2; TbPYK inhibitor: -19.1%; Giardia FBPA inh: -9.3%

Results for S=C(Nc1ccc2[nH]ccc2c1)NC1CCCCC1 ?
LmPK inh: -1.0%; Cycloheximide cs: 37.3*; Sm TGR block: -2.2%; Shiga toxin inh: 65.0*; TbPYK inhibitor: 1.7%; Giardia FBPA inh: 5.4%

How did O=C(Nc1ccc(Cl)c(Cl)c1)N1CCSCC1 do in these assays?
LmPK inh: -0.8%; Cycloheximide cs: 17.3; Sm TGR block: -2.3%; Shiga toxin inh: 36.7; TbPYK inhibitor: 5.4%; Giardia FBPA inh: -5.5%
